Drawing on PubChem BioAssay AID1851 (National Center for Advancing Translational Sciences (NCATS), 2009), this text covers AC50 and activity, negative = inhibition for 29 compounds.

Out of some 16,000 compounds screened, about 2,600 (16%) were called active. Inconclusive results (about 20%) are left out. The list is a sample of the results. Unmarked numbers belong to inactive results. Calls follow the shape of the dose curve; as a rule, active = well fitted curve in the direction sought with a large enough effect; inconclusive = small, poorly fitted or top-dose-only effect, or effect the other way; inactive = no such curve, though single readings can be large or run the other way.
% is scaled to controls: 0 for no effect and ±100 for the full control effect.

The target of the assay is Cytochrome P450 2D6 (Homo sapiens) (UniProt P10635). The experiment in a line: Cytochrome panel assay with activity outcomes. To be noted: recombinant CYP, pro-luciferin dealkylation, luminescence, p450-cyp2d6; series mostly up to 57.1 µM.
Sequence of Cytochrome P450 2D6 (Homo sapiens) (P10635 whole entry, looked up): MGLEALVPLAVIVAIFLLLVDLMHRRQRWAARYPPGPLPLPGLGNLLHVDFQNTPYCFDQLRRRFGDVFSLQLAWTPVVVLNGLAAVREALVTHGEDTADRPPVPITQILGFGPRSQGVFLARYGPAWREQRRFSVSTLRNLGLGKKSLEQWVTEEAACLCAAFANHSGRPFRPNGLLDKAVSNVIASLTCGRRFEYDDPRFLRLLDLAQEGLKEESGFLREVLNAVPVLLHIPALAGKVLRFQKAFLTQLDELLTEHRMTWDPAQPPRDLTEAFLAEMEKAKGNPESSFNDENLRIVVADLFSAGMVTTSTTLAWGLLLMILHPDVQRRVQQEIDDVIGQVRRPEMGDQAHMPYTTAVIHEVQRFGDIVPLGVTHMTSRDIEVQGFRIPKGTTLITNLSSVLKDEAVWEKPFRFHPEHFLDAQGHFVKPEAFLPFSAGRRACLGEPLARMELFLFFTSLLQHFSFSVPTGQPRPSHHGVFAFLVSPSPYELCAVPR
On to `CCOc1ccc(-n2c(N)c(C(=O)NCc3cccnc3)sc2=S)cc1`, for which the AC50 result was “inactive”.

For the compound `Cc1cc(=O)c2ccccc2[nH]1`, the AC50 result is “inactive”.

Take `O=C(O)Cn1ccnc1[N+](=O)[O-]`: the activity, negative = inhibition was 0.12% [at 11.4 µM].

As for `NC(=O)c1cc[n+](CC2=C(C(=O)[O-])N3C(=O)[C@@H](NC(=O)Cc4cccs4)[C@@H]3SC2)cc1`, the AC50 entry is “inactive”.

Turning to `Oc1ccc2oc3c(c2c1)CCCC3`, the AC50 result is “inactive”.

Take `CC(=O)NCCNc1nc(-c2ccccc2Cl)nc2ccccc12`: the half-maximal activity concentration (AC50) was 12.6 µM (active).

Take `COC(=O)C1=CO[C@@H](C)[C@H]2CN3CCc4c([nH]c5ccccc45)[C@@H]3C[C@H]12`: the concentration at half-maximal activity (AC50) was 0.002 µM (active).

For the compound `COC(=O)c1cc(OC)c(OC)cc1NC(=O)CSc1ccc(C)cc1`, the AC50 result was “inactive”.

For the compound `CCOc1c2ccc(C(=O)NCc3ccco3)cc2nn1CC`, the AC50 result was “inactive”.

Consider `CN(Cc1ccco1)c1cc(-c2cccnc2)ncn1`, for which the AC50 entry was “inactive”.

`CN(C)c1ncc2nc(CCc3ccccc3)c(=O)n(CCC#N)c2n1`: the AC50 is 2.51 µM (active).

Regarding `CCOc1cccc(C2C(C(=O)c3ccc(C)o3)=C(O)C(=O)N2Cc2ccncc2)c1` (centres undefined), the AC50 entry was “inactive”.

Turning to `Cc1cccc(-c2nc(CN3CCCC(C(=O)NC4CCCCC4)C3)c(C)o2)c1` (centres undefined), the AC50 was 4.47 µM (active).

`CN[C@]1(C)[C@@H]2CC[C@@H](C2)C1(C)C`: the AC50 result is “inactive”.

With `COCC(=O)N1CCC2(CC1)CCN(c1ccccn1)CC2`, the AC50 result is “inactive”.

Turning to `CCn1cc(C(=O)NCC(=O)OC)c2cc(OC)c(OC)cc2c1=O`, the AC50 entry is “inactive”.

`S=c1[nH]c2cc(Cl)ccc2s1`: the AC50 result was “inactive”.

On to `COCC(=O)N1CCC2(CC1)CN(Cc1ccc(C#N)cc1)C2`, for which the AC50 entry was “inactive”.

For `CCC1(O)c2ccccc2-c2ncccc21` (centres undefined), the AC50 entry is “inactive”.

As to `CCCC(=O)Nc1nnc(Cc2ccccc2)s1`, the AC50 result was “inactive”.

As to `Cc1ccc(C)c(-c2nn(-c3cc(N4CCN(CCO)CC4)ccc3[N+](=O)[O-])c(=O)c3ccccc23)c1`, the AC50 result is “inactive”.

For the compound `CCN(CC)S(=O)(=O)c1ccc2c3c(cccc13)C(=O)S2`, the concentration at half-maximal activity (AC50) is 12.6 µM (active).

For `Cc1n[nH]c(=O)nc1NCc1ccccc1Cl`, the AC50 entry was “inactive”.

For the compound `COc1ccc(Oc2ncc3nc(-c4cccs4)c(=O)n(Cc4cccc(OC)c4)c3n2)cc1`, the AC50 result was “inactive”.

Regarding `CCCCC/C=C\C[C@H](O)/C=C\c1cccc(C[C@H](O)CCCCO)n1`, the AC50 result is “inactive”.

For `O=C1c2ccccc2C(=O)N1CCCCN(C(=O)c1cccc([N+](=O)[O-])c1)c1ccc(Cl)cc1`, the AC50 entry was “inactive”.

On to `CCOC(=O)COc1cc(OCC(=O)OCC)c2c(=O)cc(-c3ccccc3)oc2c1`, for which the AC50 entry was “inactive”.

For `Clc1cc2c(c(CSC3=NCN(CC4CC4)CN3)c1)OCOC2`, the concentration at half-maximal activity (AC50) was 0.2 µM (active).

In the case of `Cc1ccc2ncc([N+](=O)[O-])n2c1`, the AC50 result is “inactive”.
